# Measurements from ChEMBL document CHEMBL3988442, “University of Dundee, Small-Polar-MMV Screening Library” (2021).
# Among all 48,000 compounds or so, about 13,000 (27%) showed an effect of 50% or more. This is one part of the list.
# Test system: Wolbachia pipientis
# Assay: Anti-Wolbachia Cell-Based Screen
# Format: functional
# Parameters: scale not given: in the data most compounds retested in dose-response had high values
# Conditions: 5 µM
row,SMILES,Percent Effect [%]
1,CCc1cnc(N)nc1NCCN1CCCCC1,1.893
2,N#Cc1ccc(CN2CCN(C(=O)c3cc(C4CC4)[nH]n3)CC2)cc1,-3.632
3,Cc1cccnc1NCCNC(=O)[C@H]1CNC[C@@H](C(=O)N2CCCC2)C1,2.912
4,CC(C)(C)c1ccc2c(c1)CCN2C(=O)c1ccc(=O)[nH]n1,-4.388
5,Cn1cc(C(=O)N2CCN(c3ncccn3)CC2)ccc1=O,122.7
6,Cc1ccc(N2CC[C@H]3C[C@H](C(=O)NCc4ccco4)O[C@H]3C2)nn1.O=C(O)C(F)(F)F,108.4
7,Cc1ncc(CNC(=O)Cc2ccc(Cl)cc2)c(C2CCCN2C)n1 (stereo not drawn),-6.333
8,CSc1ccc(CNC2CCCc3c2cnn3C)cc1.Cl (stereo not drawn),78.82
9,O=C(NC1CC1)[C@@H]1C[C@@H]2CCN(Cc3ccccc3)C[C@@H]2O1.O=C(O)C(F)(F)F,-0.7056
10,Cn1cc(CN2C[C@@H]3COC[C@]3(C(=O)NCCc3ccccc3)C2)cn1.O=C(O)C(F)(F)F,92.46
11,CC(C1CCN(Cc2cccc(OC(F)F)c2)CC1)N1CCOCC1 (stereo not drawn),4.738
12,O=C(NC[C@H]1OC[C@@H](NCc2ccc(F)cc2)[C@@H]1O)N1CCOCC1,-11.78
13,Cc1noc(C(C)C)c1C(=O)NCc1cc(F)cc(F)c1,-8.359
14,CC(C)c1nc(CSc2nnc(Cn3cncn3)o2)cs1,-8.133
15,COCCn1cc2c(n1)C(CNC(=O)c1cc(C)[nH]c1C)OCC2 (stereo not drawn),94.61
16,O=C(CCc1ccncc1)NCc1csc(Br)c1,90.69
17,O=C(NCC1CCOC1)c1cc(-c2cccc(Cl)c2)[nH]n1 (stereo not drawn),-2.907
18,Cc1noc([C@@]23CCO[C@@H]2CCN(S(=O)(=O)c2cccnc2)C3)n1,103
19,CCN(Cc1cnn(C)c1)S(=O)(=O)N1CCCC1c1ccco1 (stereo not drawn),12.89
20,CCn1cc(C(=O)N2CCCC(c3nccs3)C2)cn1 (stereo not drawn),107.1

row,SMILES,Percent Effect [%]
1,Cc1nc([C@H]2C[C@@H]3CCN(Cc4cnn(C)c4)C[C@H]3O2)sc1C,3.707
2,Cc1nn(CC(C)C)c(N(C)C)c1CNCc1ccnn1C,113.6
3,Cl.Cl.c1c(CN2CCCC2)nc2n1CCNC2,4.335
4,Nc1cc2c(nn1)CCN(C(=O)c1cccc3c1OCO3)C2,99.08
5,O=C(Cc1ccsc1)N1C[C@@H]2COC[C@]2(COCc2cccnc2)C1.O=C(O)C(F)(F)F,-1.782
6,COCCOc1ccccc1C(=O)NCCN(C)C(C)C,86.22
7,CCCSCC(=O)N1CCCC2(CCC(=O)N(CCc3c[nH]cn3)C2)C1 (stereo not drawn),0.3412
8,CC(C)NC(=O)O[C@H]1COCCN(c2nc3ccccc3s2)C1,11.5
9,O[C@@H]1CN(CC2CC2)CC[C@H]1N1CCN(c2ccccc2F)CC1,4.313
10,Cc1nc(C)n(CC2CCCN(CCOc3ccc(F)cc3)C2)n1 (stereo not drawn),98.89
11,O=c1[nH]nc2nc(N3CCOCC3)ccn12,3.869
12,Cc1ncc(S(C)(=O)=O)c(N2Cc3ccccc3C2)n1,20.01
13,COc1ccc(OC)c(C2CCN(C3CCN(C(C)=O)CC3)C2)c1 (stereo not drawn),-1.425
14,O=C(Cc1cccnc1)NC1COc2ccccc2C1=O (stereo not drawn),-10.11
15,Cc1ccc(NS(C)(=O)=O)c(C(=O)NCCC(=O)NC(C)C)c1,-8.186
16,CS(=O)(=O)CCCSCc1cc(F)cc(Br)c1,-17.62
17,CCc1ccccc1OC1CN(C(=O)CN(C)Cc2cccnc2)C1,-4.322
18,CCN(CC)CCn1cnc(-c2ccccc2)c1-c1cnn(CC)c1,8.592
19,O=C(O)c1cc(S(=O)(=O)N2CCOc3ccccc32)ccc1F,8.076
20,CCc1nc(COc2ccc(N(C)C(C)=O)cc2)no1,-47.78

row,SMILES,Percent Effect [%]
1,Cn1cccc(NC(=O)NCCOCc2ccccc2)c1=O,-14.44
2,COc1ccc(OCC(=O)NS(=O)(=O)c2cc(F)ccc2F)cc1,18.57
3,COC(=O)c1cc(CN2CCN(c3ncccc3C)CC2)ccc1O,0.3059
4,CCN(CC)c1ncccc1CNCc1ccc(-c2ccn[nH]2)s1,103.4
5,COc1ccccc1CC(=O)N1CCC(NCc2c[nH]nc2C)CC1,3.473
6,O=C1COC2(CCN(Cc3ccccn3)CC2)CN1CC1CC1,3.205
7,O=c1cc(N2CCCC2)cnn1Cc1noc(C2CCCO2)n1 (stereo not drawn),-13.05
8,COCCN(Cc1ccncc1)C(=O)C1COc2ccccc2C1 (stereo not drawn),-25.57
9,Cc1cc(-c2cnc(NC3CCCC3)nc2-c2ccoc2)on1,77.66
10,CCc1nnc(C(C)N2CCC(NC(=O)C3CCCCC3)CC2)o1 (stereo not drawn),111.1
11,CCN1CCC(NC(=O)CN2CCCC2Cn2cncn2)CC1 (stereo not drawn),1.475
12,CCOCCC(=O)NCC1COc2c(cccc2OC)C1 (stereo not drawn),-9.333
13,CN(Cc1cnccn1)C(=O)c1ccc(CSc2nnc[nH]2)o1,-27.79
14,Cc1nnc(CN2CCCC2c2cccc(Br)c2)o1 (stereo not drawn),20.93
15,Cc1cnn(C2CCCN(C(=O)c3ccc(C(N)=O)cn3)C2)c1 (stereo not drawn),85.91
16,Cc1cc(-c2ccc(=O)n(CCNC(=O)C3CCCCC3)n2)c(C)o1,127.3
17,Cn1ccnc1CN1CCN(Cc2cc(C#N)ccc2F)CC1,0.8662
18,Cc1n[nH]c(C)c1CNC(=O)NC1CCCN(c2ccccc2F)C1 (stereo not drawn),-5.16
